The target of one assay is C1orf168. Nature of the assay: pooled miR-30 sensor sort-seq; sequence = guide strand. As to conditions: shRNA.
With TTGACATGTAAACTGAAACTGA, the sensor-assay potency score (higher = more potent) was -0.315.

In turn, TAGAAGCAAACTAACCATCTGC came in with a sensor-assay potency score (higher = more potent) of 0.515.

Turning to TTTCTTGAAGAATTGCTGCAGT, the sensor-assay potency score (higher = more potent) turned out to be 0.0759.

In turn, TAGACATTGAAAGATAACCTTT returned a sensor-assay potency score (higher = more potent) of -0.653.

The sequence TTTCTGATTCTTCAGCACCGTT yielded a sensor-assay potency score (higher = more potent) of -1.25.

Sequence TATCACTAGATTTTGTTCGGTG had a sensor-assay potency score (higher = more potent) of 0.284.

In the case of TTGATGACAATAATCTCTTTGT, the sensor-assay potency score (higher = more potent) is -0.247.

The sequence TTCTAGGAGAGAAACTTTCTGA yielded a sensor-assay potency score (higher = more potent) of -0.177.

TTCTCTTGAACTGACAGTGAAG showed a sensor-assay potency score (higher = more potent) of -0.905.

On to TTTGTTTCCAGCTTTTTCCTGG, for which the sensor-assay potency score (higher = more potent) amounted to 0.241.

In the case of TTTCACATTCTCTTGAACTGAC, the sensor-assay potency score (higher = more potent) was 0.742.

Regarding TATTAGAAGCAAACTAACCATC, the sensor-assay potency score (higher = more potent) is -0.751.

The next assay concerns the target C1orf61. Described as above. As to conditions: shRNA.
TCTATCGTCCACACGGAGGAAG came in with a sensor-assay potency score (higher = more potent) of -0.948.

Turning to AAGATCATGGAATTTCTCCTGA, the sensor-assay potency score (higher = more potent) worked out at 0.708.

TTCTTTTTGGTCTCCCAACTTA: the sensor-assay potency score (higher = more potent) was -0.917.

The sequence AACCAGATGAAGTACATTCTTC yielded a sensor-assay potency score (higher = more potent) of -0.97.

The sequence TTCTTCTTTTTGGTCTCCCAAC registered a sensor-assay potency score (higher = more potent) of -1.55.

Consider TTGGTCTCCCAACTTAGCCATG, for which the sensor-assay potency score (higher = more potent) is -1.74.

In turn, TTGAGAGGTCCTGAGTGGCAGG showed a sensor-assay potency score (higher = more potent) of -0.741.

As for TCGGGGACTTGAGAGGTCCTGA, the sensor-assay potency score (higher = more potent) is -0.479.

With TTTGGTCTCCCAACTTAGCCAT, the sensor-assay potency score (higher = more potent) is -0.53.

TATAGCCATATAGATCTTGGTT gave a sensor-assay potency score (higher = more potent) of -1.16.

TTGTGCTGCCTGGAGGACGAGG displayed a sensor-assay potency score (higher = more potent) of -1.4.

The values above are taken from the OligoGym collection.
Further: reference of the scale not given here.
